The values that follow come from PubChem BioAssay (Tox21).

Several values for one entry are separate records, joined by “and”; a condition that tells them apart may be missing. Equal values may be shown once. Results filed as inconclusive are left out. Where a call stands in place of a potency, no number is given. Some compounds were tested as several samples or in several runs, with calls that do not always agree. Activity calls are given as the source filed them. Calls come from the whole dose curve; as a rule, active = well fitted cell-killing curve with a large enough effect in the repeat runs; inconclusive = weak or mixed curves, or effect the other way; inactive = no such curve, though single readings can be large or run the other way.
Potency is the fitted concentration of half-maximal effect.

The test can be described thus: qHTS assay for identifying genotoxic compounds that show differential cytotoxicity against isogenic chicken DT40 cell lines with known DNA damage response pathways - Rev3 mutant cell line (AID 743014). Note: nearly all actives have a fitted effect of over 55% in size. As to conditions: chicken DT40 Rev3-/- viability, CellTiter-Glo, 40 h; series mostly up to 68.4 µM. The source says:
National Center for Advancing Translational Sciences [NCATS]
NIH Chemical Genomics Center [NCGC]
U.S. Environmental Protection Agency [EPA]
National Institutes of Environmental Health Sciences [NIEHS]
National Toxicology Program [NTP]
U.S. Food and Drug Administration [FDA]
DNA repair pathways play a critical role in cellular homeostasis by repairing DNA damage induced by endogenous processes and xenobiotics. Isogenic chicken DT40 cell lines deficient in different DNA repair pathways can be used to identify genotoxic compounds and aid in characterizing the nature of the DNA damage induced. Two DNA repair-deficient cell lines with disrupted genes, Rad54/Ku70 or Rev3, were used to screen the Tox21 10K compound library. Possible genotoxicity was based on the presence of a significant increase in cytotoxicity in one or more of the DNA repair-deficient cell lines compared to that observed in the parental DNA repair-proficient cell line. CellTiter Glo viability assay (Promega, Madison, WI) was used to measure cell viability in these cells after compound treatment. This assay includes the data from the Rev3 mutant cell line.
Tox21 Assay Protocol Summary:
300 DT40 mutant cells in 5 uL/well were dispensed into white, solid-bottom 1536-well plates using a Multidrop Combi (ThermoFisher Scientific, Waltham, MA) dispenser. After the assay plates were incubated at 37 C/5% CO2 for approximately 0.5 hour, 23 nL of compounds dissolved in DMSO, positive controls or DMSO only was transferred into the assay plate by a pintool work station (Kalypsys, San Diego, CA). The assay plates were incubated at 37 C/5% CO2 for 40 hours. After 5 uL per well of CellTiter-Glo reagent was added into each well of the assay plates, the plates were incubated for 30 min at room temperature and the luminescence intensity of the plates was measured using a ViewLux (PerkinElmer, Shelton, CT) plate reader.
Consider `COCC(C)N(C(=O)CCl)c1c(C)csc1C` (stereo not given), for which the Potency entry was “inactive and 15.4 µM (active)”.
The entry for `C#CCOC(C(=O)OCCN(C)C)(c1ccccc1)c1ccccc1` is “inactive”.
Turning to `CC(c1ccc(O)cc1)(c1ccc(O)cc1)c1ccc(O)cc1`, the Potency was 38.6 µM (active).
As to `C/C(=C\c1ccccc1)[N+](=O)[O-]`, the Potency is 4.33 µM (active).
With `COC(=O)C(Br)CBr` (stereo not given) the entry was “inactive”.
The entry for `CCOP(=O)(OCC)Oc1ccc([N+](=O)[O-])cc1` is “inactive”; for `O=C1NCN(c2ccccc2)C12CCN(CCCOc1ccc(F)cc1)CC2` it is 13.3 µM (active).
In the case of `CC(=O)CCC(C)=O`, the Potency entry is “inactive”.
The entry for `c1ccc(CN2CCNCC2)cc1` is “inactive”; for `Cc1ccc(N)cc1C` it is “inactive”.
The figure for `CCCCC(O)(Cn1cncn1)c1ccc(Cl)cc1Cl` (stereo not given) is 13.7 µM (active); for `COc1c(C(C)(C)C)cc([N+](=O)[O-])c(C)c1[N+](=O)[O-]` it is “inactive”.
With `CC(C)(Cl)[N+](=O)[O-]` the entry was “inactive”; with `C(=NC1CCCCC1)=NC1CCCCC1`, “inactive and 21.7 µM (active)”.
On to `CC(C)(C)C(O)C(Oc1ccc(Cl)cc1)n1cncn1` (stereo not given), for which the Potency is 32.5 µM (active).
With `O=C(N[C@H](c1ccccc1)[C@@H]1CN2CCC1CC2)c1c(Cl)ccc(C(F)(F)F)c1Cl` the figure was 39.2 µM (active); with `NCCCNCCCN`, 55.3 µM (active); with `N#CCc1ccccc1`, “inactive”.
Turning to `O=C(NCc1cccnc1)Nc1ccc([N+](=O)[O-])cc1`, the Potency entry is “inactive”.
As to `Cl/C=C\C[N+]12CN3CN(CN(C3)C1)C2`, the Potency was 30.6 µM (active).
With `O=C(O)C(F)(F)C(F)(F)C(F)(F)C(F)(F)C(F)(F)C(F)(F)C(F)(F)C(F)(F)C(F)(F)F` the entry was “inactive”; with `CCCCN(N=O)C(=N)N[N+](=O)[O-]`, 1.57 µM (active).
On to `CC[C@H]1C[C@H]2[C@@H]3CCC4=CC(=O)CC[C@@H]4[C@H]3CC[C@]2(C)[C@H]1O`, for which the Potency is 29.8 µM (active).
With `CCCCc1c(C)nc(NCC)nc1OS(=O)(=O)N(C)C` the figure was 19.3 µM (active).
With `O=C(NC(=O)c1c(F)cccc1F)Nc1cc(Cl)c(Oc2ncc(C(F)(F)F)cc2Cl)c(Cl)c1` the figure was 2.08 µM (active).
As for `C=CC(C)=O`, the Potency result is “inactive”.
The entry for `C=C(C#N)CCC#N` is “inactive”.
With `COP(=O)(OC)O/C(=C/Cl)c1cc(Cl)c(Cl)cc1Cl` the figure was 28.8 µM (active).
As to `CCBr`, the Potency entry is “inactive”.
With `CC1(C)[C@H](C=C(Cl)Cl)[C@@H]1C(=O)O[C@@H](C#N)c1cccc(Oc2ccccc2)c1` the entry was “inactive”; with `O=NN1CCNCC1`, “inactive”; with `O=Cc1ccc2c(c1)OCO2`, “inactive”.
Turning to `CCCCCCC#N`, the Potency result is “inactive”.
The entry for `CC/C(=N\OC/C=C/Cl)C1=C(O)CC(C2CCOCC2)CC1=O` (stereo not given) is “inactive”.
The entry for `Clc1cc(Cl)c(Cl)c(Cl)c1` is “inactive”; for `O=C(CCl)c1ccc(Cl)cc1Cl` it is 1.06 µM (active) and 2.73 µM (active) and 17.1 µM (active).
The entry for `O=C(O)C(F)(F)C(F)(F)C(F)(F)C(F)(F)C(F)(F)C(F)(F)C(F)(F)C(F)(F)C(F)(F)C(F)(F)F` is “inactive”; for `O=C(CBr)c1ccccc1` it is 61.5 µM (active).
As to `C/C=C/C=O`, the Potency result is “inactive”.
With `Cn1sc(Cl)cc1=O` the entry was “inactive and 21.7 µM (active)”.
